Test results as given in PubChem BioAssay (Tox21).
Where “and” joins values, the source holds several entries; their conditions need not be identical. Equal values may be shown once. Records with an inconclusive call do not appear. More than one record can exist for a structure, and the calls need not agree. Calls of active or inactive are those of the source. Unless noted, calls come from the whole dose curve; as a rule, active = well fitted curve in the direction sought with a large enough effect in the repeat runs; inconclusive = weak or mixed curves; inactive = no such curve, though single readings can be large; an effect the other way counts as inactive or inconclusive.

Legend:
[1] = qHTS assay to identify small molecule antagonists of the glucocorticoid receptor (GR) signaling pathway - cell viability counter screen (AID 720693); note: nearly all actives have a fitted effect of over 55% in size
[2] = qHTS assay for identifying genotoxic compounds that show differential cytotoxicity against isogenic chicken DT40 cell lines with known DNA damage response pathways - wild type cell line (AID 743012); note: nearly all actives have a fitted effect of over 60% in size; note: potency is the fitted concentration of half-maximal effect
How it was run: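 Cells (DT40 wild type, 300/well) are treated with DMSO-dissolved compounds after a ~0.5 h pre-incubation and kept 40 h at 37 C/5% CO2. Viability is then measured by CellTiter-Glo luminescence following 30 min at room temperature.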

[3] = qHTS assay for identifying genotoxic compounds that show differential cytotoxicity against isogenic chicken DT40 cell lines with known DNA damage response pathways - Rev3 mutant cell line (AID 743014); note: nearly all actives have a fitted effect of over 55% in size; note: potency is the fitted concentration of half-maximal effect
[4] = qHTS assay for identifying genotoxic compounds that show differential cytotoxicity against isogenic chicken DT40 cell lines with known DNA damage response pathways - Rad54/Ku70 mutant cell line (AID 743015); note: nearly all actives have a fitted effect of over 60% in size; note: potency is the fitted concentration of half-maximal effect
[5] = qHTS assay to identify small molecule antagonists of the androgen receptor (AR) signaling pathway - cell viability counter screen (AID 743033; note: nearly all actives have a fitted effect of over 45% in size; note: potency is the fitted concentration of half-maximal effect)
[6] = qHTS assay to identify small molecule antagonists of the androgen receptor (AR) signaling pathway using the MDA cell line - cell viability counter screen (AID 743041; note: nearly all actives have a fitted effect of over 45% in size; note: potency is the fitted concentration of half-maximal effect)
How it was run: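 Viability counter screen run alongside the AR antagonist reporter: cells seeded 5 h before compound, R1881 added, 16 h incubation at 37C without CO2, fluorescent CellTiter-Fluor signal quantified.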

[7] = qHTS assay to identify small molecule antagonists of the thyroid receptor (TR) signaling pathway - cell viability counter screen (AID 743064); note: nearly all actives have a fitted effect of over 50% in size; note: potency is the fitted concentration of half-maximal effect
How it was run: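 Rat GH3 pituitary tumor cells stably expressing two TR response elements driving luciferase were plated, rested 4 h, then dosed with library compounds and T3 (1 nM final). After 23.5 h at 37 °C, CellTiter-Fluor was added for 30 min and fluorescence recorded.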

[8] = qHTS assay to identify small molecule antagonists of the thyroid receptor (TR) signaling pathway (AID 743065); note: nearly all actives have a fitted effect of over 55% in size; note: potency is the fitted concentration of half-maximal effect; for activity, negative = inhibition: series mostly up to about 70 µM
How it was run: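 GH3.TRE-Luc rat pituitary cells carrying two TR response elements driving luciferase were plated for 4 h, given compound plus 1 nM T3 (final), and incubated 23.5 h at 37 C. ONE-Glo luminescence measured reporter inhibition; CellTiter-Fluor fluorescence tracked cytotoxicity.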

[9] = tested on: thyroid hormone receptor (rat, GH3 cells); experiment: qHTS assay to identify small molecule agonists of the thyroid receptor (TR) signaling pathway (AID 743066; calls by dose curve)
[10] = target: Estrogen receptor (Homo sapiens) (UniProt P03372); experiment: qHTS assay to identify small molecule antagonists of the estrogen receptor alpha (ER-alpha) signaling pathway (AID 743069; active = well fitted curve in the direction sought with a large enough effect in the signal ratio in the repeat runs, not every such curve was filed as active; the % refers to the signal ratio)
How it was run: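 Estradiol-stimulated ER-alpha-UAS-bla HEK293 cells, 18 hr compound exposure at 37C. LiveBLAzer B/G substrate, 2 hr RT, fluorescence read.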

[11] = qHTS assay to identify small molecule antagonists of the estrogen receptor alpha (ER-alpha) signaling pathway - cell viability counter screen (AID 743074; calls by dose curve;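 note: HEK293 cells carrying ER-alpha-UAS-bla reporter stimulated with 17beta-estradiol; nearly all actives have a fitted effect of over 45% in size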)
[12] = target: Estrogen receptor (Homo sapiens) (UniProt P03372); experiment: qHTS assay to identify small molecule agonists of the estrogen receptor alpha (ER-alpha) signaling pathway (AID 743075; calls by dose curve;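 note: HEK293 GripTite cells with ER-alpha and UAS-driven beta-lactamase reporter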)
[13] = target: Estrogen receptor (Homo sapiens) (UniProt P03372); experiment: qHTS assay to identify small molecule agonists of the estrogen receptor alpha (ER-alpha) signaling pathway using the BG1 cell line (AID 743079); note: nearly all actives have a fitted effect of over 20% in size
[14] = qHTS assay to identify small molecule antagonists of the estrogen receptor alpha (ER-alpha) signaling pathway using the BG1 cell line - cell viability counter screen (AID 743081);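 note: compound given together with 17beta-estradiol as the ER stimulus; nearly all actives have a fitted effect of over 45% in size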; note: potency is the fitted concentration of half-maximal effect; for activity change, negative = cytotoxicity: series mostly up to about 70 µM
Aromatase (Homo sapiens) = Aromatase (Homo sapiens) (UniProt P11511); experiment: qHTS assay to identify aromatase inhibitors (AID 743083); note: nearly all actives have a fitted effect of over 55% in size; note: potency is the fitted concentration of half-maximal effect; for activity, negative = inhibition: series mostly up to about 70 µM
[15] = qHTS assay to identify small molecule antagonists of the estrogen receptor alpha (ER-alpha) signaling pathway using the BG1 cell line (AID 743080; calls by dose curve;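 note: BG1 cells stimulated with 17beta-estradiol alongside compound; series mostly up to about 70 µM; nearly all actives have a fitted effect of over 25% in size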)
How it was run: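 BG1Luc4E2, endogenous ER-alpha, 4xERE-luc; 5 d charcoal-stripped FBS, phenol red free; 24 h plating; cpd + 17beta-estradiol 21.5 h, 37 C/5% CO2; CellTiter-Fluor viability 30 min, then ONE-Glo luciferase 30 min RT.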
% is set by controls: 0 for no effect and ±100 for the full control effect.

Sequence of Estrogen receptor (Homo sapiens) (P03372 whole entry, looked up): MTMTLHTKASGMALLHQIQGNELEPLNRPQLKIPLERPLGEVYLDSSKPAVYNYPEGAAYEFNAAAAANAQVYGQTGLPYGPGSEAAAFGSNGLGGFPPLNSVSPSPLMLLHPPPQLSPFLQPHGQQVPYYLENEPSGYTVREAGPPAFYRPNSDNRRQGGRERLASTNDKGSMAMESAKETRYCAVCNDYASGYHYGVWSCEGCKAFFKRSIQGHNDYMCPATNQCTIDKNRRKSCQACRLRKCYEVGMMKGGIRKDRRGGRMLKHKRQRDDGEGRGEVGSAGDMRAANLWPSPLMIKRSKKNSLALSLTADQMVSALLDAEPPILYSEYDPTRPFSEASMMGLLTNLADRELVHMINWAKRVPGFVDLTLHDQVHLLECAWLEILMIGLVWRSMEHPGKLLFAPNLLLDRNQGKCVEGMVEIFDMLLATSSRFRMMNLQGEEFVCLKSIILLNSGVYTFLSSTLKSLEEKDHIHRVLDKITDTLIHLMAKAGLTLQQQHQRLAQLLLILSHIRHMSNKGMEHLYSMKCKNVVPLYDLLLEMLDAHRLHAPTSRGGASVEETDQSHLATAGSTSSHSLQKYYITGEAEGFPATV
Sequence of Aromatase (Homo sapiens) (P11511 whole entry, looked up): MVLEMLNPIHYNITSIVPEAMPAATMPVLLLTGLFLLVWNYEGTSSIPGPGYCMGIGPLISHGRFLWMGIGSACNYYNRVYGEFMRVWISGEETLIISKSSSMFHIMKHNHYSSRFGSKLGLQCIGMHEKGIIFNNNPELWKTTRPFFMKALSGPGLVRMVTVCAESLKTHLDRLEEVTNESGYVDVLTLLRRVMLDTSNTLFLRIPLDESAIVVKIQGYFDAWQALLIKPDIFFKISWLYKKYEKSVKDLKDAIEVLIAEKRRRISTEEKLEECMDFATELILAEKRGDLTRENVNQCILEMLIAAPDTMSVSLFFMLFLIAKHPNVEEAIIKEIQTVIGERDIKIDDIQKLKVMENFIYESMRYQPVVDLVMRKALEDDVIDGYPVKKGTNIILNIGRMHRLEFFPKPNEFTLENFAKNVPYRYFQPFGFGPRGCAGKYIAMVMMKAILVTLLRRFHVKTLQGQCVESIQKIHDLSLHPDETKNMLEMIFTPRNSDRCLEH

Cc1cc(O)cc2c1O[C@](C)(CCC[C@H](C)CCC[C@H](C)CCCC(C)C)CC2
inactive: outcome [1] | Potency [2] | Potency [3] | Potency [4] | Potency [5] | Potency [6] | Potency [7] | Potency [8] | outcome [9] | outcome [10] | outcome [11] | Potency [12] | Potency [13] | Potency [14] | Potency (Aromatase (Homo sapiens))

Cc1nc2c([nH]1)c(=O)n(C)c(=O)n2Cc1ccco1
inactive: outcome [1] | Potency [2] | Potency [3] | Potency [4] | Potency [5] | Potency [6] | Potency [7] | Potency [8] | outcome [9] | outcome [10] | outcome [11] | Potency [12] | Potency [13] | Potency [14] | Potency (Aromatase (Homo sapiens))

O=C(O)Cc1ccc(CCNS(=O)(=O)c2ccc(Cl)cc2)cc1
inactive: outcome [1] | Potency [2] | Potency [3] | Potency [4] | Potency [5] | Potency [6] | Potency [7] | Potency [8] | outcome [9] | outcome [10] | outcome [11] | Potency [12] | Potency [13] | outcome [15] | Potency [14] | Potency (Aromatase (Homo sapiens))

CC1(C)CO[C@@H](CC(=O)O)CN1
inactive: outcome [1] | Potency [2] | Potency [3] | Potency [4] | Potency [5] | Potency [6] | Potency [7] | Potency [8] | outcome [9] | outcome [10] | outcome [11] | Potency [12] | Potency [13] | Potency [14] | Potency (Aromatase (Homo sapiens))

N=C(N)c1ccc(OCCCOc2ccc(C(=N)N)cc2)cc1
inactive: outcome [1] | Potency [5] | Potency [6] | Potency [7] | Potency [8] | outcome [9] | outcome [10] | Potency [12] | Potency [13] | outcome [15] | Potency [14]
active: Potency [2] 4.22 µM | Potency [3] 8.41 µM | Potency [4] 5.96 µM

Cc1ccc(Cl)cc1Cl
inactive: outcome [1] | Potency [2] | Potency [3] | Potency [4] | Potency [5] | Potency [6] | Potency [7] | Potency [8] | outcome [9] | outcome [10] | outcome [11] | Potency [12] | Potency [13] | Potency [14] | Potency (Aromatase (Homo sapiens))

N[C@H]1CN(c2c(F)cc3c(=O)c(C(=O)O)cn(C4C[C@H]4F)c3c2Cl)CC12CC2 (some centres undefined)
inactive: outcome [1] | Potency [2] | Potency [3] | Potency [4] | Potency [5] | Potency [6] | Potency [7] | Potency [8] | outcome [9] | outcome [10] | outcome [11] | Potency [12] | Potency [13] | Potency (Aromatase (Homo sapiens))

CC(C)(C)NCCNC(C)(C)C
inactive: outcome [1] | Potency [2] | Potency [3] | Potency [4] | Potency [5] | Potency [6] | Potency [7] | Potency [8] | outcome [9] | outcome [10] | outcome [11] | Potency [12] | Potency [13] | Potency [14] | Potency (Aromatase (Homo sapiens))

NS(=O)(=O)c1ccccc1Cl
inactive: outcome [1] | Potency [2] | Potency [3] | Potency [4] | Potency [5] | Potency [6] | Potency [7] | Potency [8] | outcome [9] | outcome [11] | Potency [14] | Potency (Aromatase (Homo sapiens))

CCC(C)S (centres undefined)
inactive: viability change, negative = cytotoxic [1] -1.32% [at 3.15 µM] | activity change, negative = cytotoxicity [2] 25.1% [at 3.82 µM] | activity, negative = cytotoxicity [3] -7.66% [at 3.82 µM] | activity change, negative = cytotoxicity [4] 19.5% [at 3.83 µM] | activity change, negative = cytotoxicity [5] 6.76% [at 3.15 µM] | viability change, negative = cytotoxic [6] 8.95% [at 3.79 µM] | activity change, negative = cytotoxic [7] 23.6% [at 3.79 µM] | activity, negative = inhibition [8] 10.9% [at 3.79 µM] | activation [9] 1.37% [at 3.63 µM] | activity change, negative = cytotoxicity [14] 11% [at 3.79 µM] | activity, negative = inhibition (Aromatase (Homo sapiens)) 7.68% [at 3.79 µM]

CC/C=C\CC/C=C/C(OCC)OCC
inactive: outcome [1] | Potency [5] | Potency [6] | Potency [7] | outcome [9] | Potency [14]
active: Potency [2] 43.3 µM | Potency [3] 48.6 µM | Potency [4] 61.1 µM

CC(C)(C)c1ccc(O)c(O)c1
active: Potency [2] 17.8 µM and 6.11 µM | Potency [3] 12.6 µM and 7.27 µM | Potency [4] 12.6 µM and 10.5 µM | Potency [7] 70.9 µM and 56.1 µM | Potency [8] 56.3 µM and 24.3 µM
inactive and 12.6 µM (active): Potency (Aromatase (Homo sapiens))
inactive: outcome [1] | Potency [5] | Potency [6] | outcome [9] | outcome [11] | Potency [14]

C=CCCCCCCCCC=O
inactive: outcome [1] | Potency [2] | Potency [3] | Potency [4] | Potency [5] | Potency [6] | Potency [7] | outcome [9] | outcome [11] | Potency [12] | Potency [13] | outcome [15] | Potency [14] | Potency (Aromatase (Homo sapiens))

COC(C)(C)CCCC(C)CC=O (centres undefined)
inactive: outcome [1] | Potency [2] | Potency [3] | Potency [4] | Potency [5] | Potency [6] | Potency [7] | Potency [8] | outcome [9] | outcome [11] | Potency [14] | Potency (Aromatase (Homo sapiens))

COc1ccc(CCN(C)CCCC(C#N)(c2cc(OC)c(OC)c(OC)c2)C(C)C)cc1OC (centres undefined)
inactive: outcome [1] | Potency [5] | Potency [6] | outcome [9] | outcome [11] | Potency (Aromatase (Homo sapiens))
active: Potency [2] 16.8 µM | Potency [3] 29.8 µM | Potency [4] 29.8 µM | Potency [7] 29.8 µM

CN(C)CCCN1c2ccccc2CCc2ccc(Cl)cc21
inactive: outcome [1] | outcome [9] | outcome [11] | Potency (Aromatase (Homo sapiens))
active: Potency [2] 7.5 µM and 6.11 µM | Potency [3] 7.5 µM and 6.86 µM | Potency [4] 9.44 µM and 7.7 µM | Potency [5] 24.5 µM | Potency [6] 48.6 µM | Potency [7] 10.6 µM and 10.9 µM | Potency [8] 13.3 µM and 17.2 µM | Potency [14] 54.5 µM

Cn1c(N)c(N=O)c(=O)n(C)c1=O
inactive: outcome [1] | Potency [2] | Potency [3] | Potency [4] | Potency [5] | Potency [6] | Potency [7] | Potency [8] | outcome [9] | outcome [11] | Potency [14] | Potency (Aromatase (Homo sapiens))

FC(F)OC(Cl)C(F)(F)F (centres undefined)
inactive: outcome [1] | Potency [2] | Potency [3] | Potency [4] | Potency [5] | Potency [6] | Potency [7] | Potency [8] | outcome [9] | outcome [11] | Potency [14] | Potency (Aromatase (Homo sapiens))

CC(=O)OCC(=O)[C@@]1(O)CCC2C3CCC4=CC(=O)CC[C@]4(C)C3[C@@H](O)C[C@@]21C (some centres undefined)
inactive: outcome [1] | Potency [2] | Potency [3] | Potency [4] | Potency [5] | Potency [6] | Potency [7] | Potency [8] | outcome [9] | outcome [11] | Potency [14] | Potency (Aromatase (Homo sapiens))

NC(=O)c1ccc(N)cc1
inactive: outcome [1] | Potency [2] | Potency [3] | Potency [4] | Potency [5] | Potency [6] | Potency [7] | Potency [8] | outcome [9] | outcome [10] | Potency [12] | outcome [15] | Potency [14] | Potency (Aromatase (Homo sapiens))

O=C(O)CN(CCOCCOCCN(CC(=O)O)CC(=O)O)CC(=O)O
inactive: outcome [1] | Potency [2] | Potency [3] | Potency [4] | Potency [5] | Potency [6] | Potency [7] | Potency [8] | outcome [9] | outcome [11] | Potency [14] | Potency (Aromatase (Homo sapiens))

OC[C@]1(O)OC[C@@H](O)[C@H](O)[C@@H]1O
inactive: outcome [1] | Potency [2] | Potency [3] | Potency [4] | Potency [5] | Potency [6] | Potency [7] | Potency [8] | outcome [9] | outcome [11] | Potency [14] | Potency (Aromatase (Homo sapiens))

O=C1CCCC(=O)C1
inactive: outcome [1] | Potency [2] | Potency [3] | Potency [4] | Potency [5] | Potency [6] | Potency [7] | Potency [8] | outcome [9] | outcome [11] | Potency [14] | Potency (Aromatase (Homo sapiens))

C1OCOCO1
inactive: outcome [1] | Potency [2] | Potency [3] | Potency [4] | Potency [5] | Potency [6] | Potency [7] | Potency [8] | outcome [9] | outcome [11] | Potency [14] | Potency (Aromatase (Homo sapiens))
